Data on eight compounds can be found in PubChem BioAssay.

Activity calls are given as the source filed them. Unless noted, no rule for the calls is given here.

Test [1] relates to Wnt5a (protein binding on small-molecule microarray). The test is described as follows: Wnt5a binders on small-molecule microarray, primary screen, biophysical, 635/667 nm fluorescence (AID 1142).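 Also: fluorescence read at 667 nm with signal to noise per printed feature.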 The conditions noted are these: 635 nm fluorescence, higher = more signal.
Test [2] can be described thus: cell viability in Huh7 cells, primary screen, cytotoxicity control for HCV replication inhibitor project, CellTiter-Glo luminescence, basal, 48 h (AID 1143).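 Also: Huh7 hepatoma cells carrying a hepatitis C replication reporter with no stimulus; test concentration not given here.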 The conditions noted are these: Huh7 HCV replicon, higher = more signal, called active from +8 up or from −8 down. For orientation: Cellular ATP, detected with luciferase, serves as a proxy for viable cell number.

Test [3] is described as follows: P. aeruginosa biofilm formation inhibitors, primary screen, PAO1 strain, BacTiter-Glo luminescence, LB-PBS (AID 1144). The conditions noted are these: 12 h, higher = more signal.
Test [4] in a line: CREB reporter modulators without forskolin, primary screen, cell-based, PC12, CRE-LacZ reporter, unstimulated (AID 1145). Particulars: no forskolin, luminescence, 4.5 h, higher = more signal, called active from +8 up or from −8 down.
The nature of test [5]: CREB reporter modulators under forskolin, primary screen, cell-based, PC12, CRE-LacZ reporter, forskolin-stimulated (AID 1146).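 Also: PC12 cells with 6xCRE LacZ reporter stimulated by forskolin 10 µM; beta-galactosidase reporter signal reflecting CREB driven transcription.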 The conditions noted are these: luminescence, 4.5 h, higher = more signal, called active from +8 up or from −8 down.
In test [6] the target is Streptavidin (Streptomyces avidinii) (UniProt P22629). The test is described as follows: streptavidin binders on small-molecule microarray, primary screen, artefact control for SMM compound annotation, biophysical, 635/667 nm fluorescence (AID 1147).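 Also: signal reflects streptavidin binding to arrayed compounds as a control protein.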 Particulars: streptavidin binding, higher = more signal.
Streptavidin (Streptomyces avidinii), sequence (P22629 whole entry, looked up): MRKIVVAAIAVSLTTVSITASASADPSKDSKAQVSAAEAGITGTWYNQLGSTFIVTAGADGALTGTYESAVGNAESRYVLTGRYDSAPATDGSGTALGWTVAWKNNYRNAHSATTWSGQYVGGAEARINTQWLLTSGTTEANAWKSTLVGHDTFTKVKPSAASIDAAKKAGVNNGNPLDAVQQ
A short description of test [7]: small-molecule binders of probe aInhba, primary screen, biochemical, small-molecule microarray, 635/667 nm fluorescence (AID 1148).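 Also: score merges 667nm spot fluorescence with signal-to-noise for antibody binding to printed compounds.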 Particulars: higher = more signal.
Test [8] has as its target Torsin-1A (Homo sapiens) (UniProt O14656). The test is described as follows: torsin A binders from cell lysate, primary screen, small-molecule microarray, wild-type, 635/667 nm (AID 1149). Particulars: COS7 hTOR1A-WT lysate, 635 nm fluorescence, higher = more signal.
The target is the same in test [9]. The test is described as follows: small-molecule binders of mutant TOR1A in lysate, primary screen, cell lysate, small-molecule microarray, COS7 lysate, 635/667 nm fluorescence (AID 1150).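 Also: score pools 667 nm emission and signal to noise measuring lysate protein binding.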 The conditions noted are these: COS7 hTOR1A mutant lysate, 635 nm fluorescence, higher = more signal.
The test system of test [10] is Sonic hedgehog protein (Shh). The test is described as follows: small-molecule binders of Shh protein, primary screen, biochemical, small-molecule microarray, 635/667 nm fluorescence (AID 1151).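 Also: Shh protein binding to compounds spotted on small-molecule microarray slides; score combines spot fluorescence intensity with signal-to-noise across triplicate slides.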 Particulars: small-molecule microarray binding, 635 nm fluorescence; higher = more signal.
The nature of test [11]: E. coli DRC41 culture turbidity changes, primary screen, E. coli filamentation inducer project, strain DRC41, OD650, 48 h (AID 1152).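 Also: E. coli MC1000 strain DRC41 lacking acrAB efflux pump and sulA.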 The conditions noted are these: E. coli DRC41 (acrAB sulA), higher = more signal, called active from +8 up or from −8 down.
A short description of test [12]: small-molecule binders of probe aLefty1, primary screen, biochemical, small-molecule microarray, 635/667 nm fluorescence (AID 1153).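 Also: score merges spot fluorescence with signal-to-noise ratio from the scanned slide images.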 Particulars: higher = more signal.
Test [13] is described as follows: PSAC antagonists in infected red cells, primary screen, cell-based, P. falciparum Indochina, OD700, 1 h (AID 1154). The conditions noted are these: P. falciparum Indochina infected RBC osmotic lysis, higher = more signal, called active from +8 up or from −8 down.
Test [14] can be described thus: PSAC antagonists in infected red cells, primary screen, cell-based, P. falciparum Indochina, OD700, 2 h (AID 1155).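 Also: lysis reports solute entry through the parasite surface anion channel PSAC; channel blockers reduce lysis of infected cells.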 The conditions noted are these: P. falciparum Indochina infected erythrocytes, osmotic lysis OD700; higher = more signal, called active from +8 up or from −8 down.
The nature of test [15]: osmotic lysis modulators in infected erythrocytes, primary screen, PSAC antagonist project, cell-based, P. falciparum Indochina, OD700, 3 h (AID 1156). The conditions noted are these: higher = more signal, called active from +8 up or from −8 down.
Test [16] in a line: PSAC antagonists in infected red cells, primary screen, cell-based, P. falciparum Indochina, OD700, 18 h (AID 1157). The conditions noted are these: P. falciparum Indochina infected erythrocytes, osmotic lysis OD700, 18 h; higher = more signal, called active from +8 up or from −8 down.
A short description of test [17]: modulators of S6 phosphorylation in cells, primary screen, cell-based, A549, cytoblot, luminescence, serum-stimulated (AID 1158).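 Also: serum-stimulated A549 lung adenocarcinoma cells; signal is phosphorylated S6 detected by cytoblot immunostaining with HRP secondary.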 Particulars: A549 phospho-S6 cytoblot, 5 h, higher = more signal.
The target of test [18] is NADPH oxidase 2 (Homo sapiens) (UniProt P04839). The test is described as follows: NOX2-dependent H2O2 signal modulators, primary screen, NOX inhibitor project, cell-based, HEK293-NOX2, PMA-stimulated, Amplex Red fluorescence (AID 1159). Also: test concentration not given here. Particulars: 45 min, higher = more signal, called active from +8 up or from −8 down.
NADPH oxidase 2 (Homo sapiens), sequence (P04839 whole entry, looked up): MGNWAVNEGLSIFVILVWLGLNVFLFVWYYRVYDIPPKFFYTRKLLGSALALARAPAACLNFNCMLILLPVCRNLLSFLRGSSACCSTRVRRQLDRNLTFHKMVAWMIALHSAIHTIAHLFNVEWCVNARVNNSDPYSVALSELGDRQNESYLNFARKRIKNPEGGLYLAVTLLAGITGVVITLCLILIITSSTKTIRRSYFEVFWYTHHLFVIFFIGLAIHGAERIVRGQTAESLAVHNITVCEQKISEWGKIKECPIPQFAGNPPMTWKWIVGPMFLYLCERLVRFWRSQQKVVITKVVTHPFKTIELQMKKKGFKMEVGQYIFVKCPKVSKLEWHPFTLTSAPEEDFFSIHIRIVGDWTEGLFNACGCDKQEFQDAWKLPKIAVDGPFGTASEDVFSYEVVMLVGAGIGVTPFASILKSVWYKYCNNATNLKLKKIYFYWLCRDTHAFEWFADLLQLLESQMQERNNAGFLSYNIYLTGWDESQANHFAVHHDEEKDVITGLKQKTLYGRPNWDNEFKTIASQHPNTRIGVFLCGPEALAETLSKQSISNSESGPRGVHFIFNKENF
Test [19] has as its target NADPH oxidase 4 (Homo sapiens) (UniProt Q9NPH5). The test is described as follows: NOX4-dependent H2O2 signal modulators, primary screen, NOX inhibitor project, cell-based, HEK293-NOX4, tetracycline-induced, Amplex Red fluorescence (AID 1160). The conditions noted are these: 45 min, higher = more signal, called active from +8 up or from −8 down.
Test [20] deals with NADPH oxidase 5 (Homo sapiens) (UniProt Q96PH1). The test is described as follows: NOX5-dependent H2O2 signal modulators, primary screen, NOX inhibitor project, cell-based, HEK293-NOX5, Amplex Red fluorescence (AID 1161). The conditions noted are these: HEK293-NOX5, ionomycin, 45 min, higher = more signal.
NADPH oxidase 5 (Homo sapiens), sequence (Q96PH1 whole entry, looked up): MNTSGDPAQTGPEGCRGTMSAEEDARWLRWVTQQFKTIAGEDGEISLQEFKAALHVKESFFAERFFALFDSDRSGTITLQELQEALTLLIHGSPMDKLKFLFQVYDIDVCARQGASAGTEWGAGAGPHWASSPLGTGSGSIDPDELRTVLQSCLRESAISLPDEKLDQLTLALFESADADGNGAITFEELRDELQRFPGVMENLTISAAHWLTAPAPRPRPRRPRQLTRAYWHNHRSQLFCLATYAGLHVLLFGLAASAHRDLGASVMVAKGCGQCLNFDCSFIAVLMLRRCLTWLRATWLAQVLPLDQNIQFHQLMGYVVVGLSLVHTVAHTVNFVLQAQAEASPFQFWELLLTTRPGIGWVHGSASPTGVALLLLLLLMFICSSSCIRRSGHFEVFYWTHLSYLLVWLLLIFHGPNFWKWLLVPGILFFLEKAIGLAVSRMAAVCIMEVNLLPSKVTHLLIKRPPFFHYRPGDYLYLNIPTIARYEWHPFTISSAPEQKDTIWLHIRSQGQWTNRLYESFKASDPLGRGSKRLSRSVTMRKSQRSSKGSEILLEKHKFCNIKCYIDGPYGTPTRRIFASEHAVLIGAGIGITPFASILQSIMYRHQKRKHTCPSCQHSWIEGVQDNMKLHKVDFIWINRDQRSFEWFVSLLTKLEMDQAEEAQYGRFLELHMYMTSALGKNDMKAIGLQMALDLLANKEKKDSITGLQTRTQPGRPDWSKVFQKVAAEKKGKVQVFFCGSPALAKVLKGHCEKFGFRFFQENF

NADPH oxidase 4 (Homo sapiens), sequence (Q9NPH5 whole entry, looked up): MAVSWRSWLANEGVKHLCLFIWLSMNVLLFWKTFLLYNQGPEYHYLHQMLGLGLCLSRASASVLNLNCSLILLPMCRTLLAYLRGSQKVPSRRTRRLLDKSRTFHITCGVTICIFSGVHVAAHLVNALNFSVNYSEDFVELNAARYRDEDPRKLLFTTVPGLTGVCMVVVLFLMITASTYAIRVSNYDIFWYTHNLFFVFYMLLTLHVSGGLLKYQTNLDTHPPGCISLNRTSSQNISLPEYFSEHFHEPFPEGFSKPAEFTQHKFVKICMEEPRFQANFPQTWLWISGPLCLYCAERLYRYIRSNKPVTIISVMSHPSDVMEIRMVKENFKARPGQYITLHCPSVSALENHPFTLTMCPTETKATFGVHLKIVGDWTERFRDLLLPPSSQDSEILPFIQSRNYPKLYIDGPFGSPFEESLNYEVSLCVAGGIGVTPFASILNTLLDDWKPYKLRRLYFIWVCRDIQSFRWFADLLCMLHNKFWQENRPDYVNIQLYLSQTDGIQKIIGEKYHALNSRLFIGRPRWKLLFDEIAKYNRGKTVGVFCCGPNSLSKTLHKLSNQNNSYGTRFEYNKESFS
Torsin-1A (Homo sapiens), sequence (O14656 whole entry, looked up): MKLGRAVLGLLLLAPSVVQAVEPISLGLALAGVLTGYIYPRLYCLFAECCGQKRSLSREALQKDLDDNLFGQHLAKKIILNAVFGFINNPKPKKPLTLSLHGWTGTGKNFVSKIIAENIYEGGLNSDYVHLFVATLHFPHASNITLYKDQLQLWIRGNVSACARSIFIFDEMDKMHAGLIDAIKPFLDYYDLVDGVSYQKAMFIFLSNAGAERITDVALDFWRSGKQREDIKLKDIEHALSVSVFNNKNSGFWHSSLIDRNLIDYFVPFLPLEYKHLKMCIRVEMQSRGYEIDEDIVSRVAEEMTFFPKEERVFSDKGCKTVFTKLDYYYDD

Regarding `O=C1C2C=CC(C(O)C3CC=CCC3)N(Nc3ccccc3)C2C(=O)N1c1ccccc1` (stereo not given), the composite z-score was -0.0727 in test [1]; 0.801 in [6]; 0.292 in [7]; -0.235 with Torsin-1A (Homo sapiens) [8]; 0.687 in the test with Torsin-1A (Homo sapiens) [9]; -0.143 in test [10]. In addition, in test [12], the composite z-score was found to be 0.663. Further, the z-score was -2.74 (inactive) in test [2]; -0.879 (inactive) in test [3]; 0.426 (inactive) in test [4]; 0.305 (inactive) in test [5]; -1.5 (inactive) in [11]; 3.38 (inactive) in test [13]. Also, the z-score is -0.228 (inactive) in test [14]; 1.53 (inactive) in test [15]; -1.33 (inactive) in [16]; 0.879 in [17]; -3.1 (inactive) in test [18]; -4.95 (inactive) in test [19]. Also, in [20], the z-score is -6.07.

Regarding `Cc1ccc(S[C@]2(C(=O)NCC(F)(F)F)CC(=O)N(Cc3cc(C(F)(F)F)cc(C(F)(F)F)c3)[C@@H]2c2ccc(CO)cc2I)cc1`, the composite z-score is -0.676 in test [1]; -0.978 in test [6]; -0.153 in [7]; -0.877 with Torsin-1A (Homo sapiens) [8]; -0.902 in the test with Torsin-1A (Homo sapiens) [9]; -0.58 in test [10]. For the same compound, the composite z-score in test [12] was -0.563. Further, the z-score was -3.02 (inactive) in [2]; -1.29 (inactive) in test [3]; -0.529 (inactive) in test [4]; 0.423 (inactive) in test [5]; 0.168 (inactive) in [11]; 1.71 (inactive) in test [13]. The z-score in test [14] is -0.0111 (inactive); in test [15], 1.12 (inactive); in test [16] it was 0.449 (inactive); in test [17], 0.837; in test [18], 1.63 (inactive); in test [19], -2.46 (inactive). Further, the z-score in test [20] is -1.28.

In the case of `C=CCC(OC(C)=O)[C@@H]1[C@@H](N(Cc2cccc3ccccc23)C(=O)Cc2ccc(F)cc2)c2cc(OCCCO)ccc2N1C(=O)c1ccc2ccccc2c1` (stereo not given in full), the composite z-score was 0.107 in test [1]; 0.0722 in test [6]; -0.0774 in test [7]; -0.035 with Torsin-1A (Homo sapiens) [8]; -0.183 in the test with Torsin-1A (Homo sapiens) [9]; 0.508 in test [10]. In test [12], this compound returned a composite z-score of 0.23. For the same compound, the z-score in test [2] was -0.156 (inactive); in test [3] it was -1.04 (inactive); in [4], -0.724 (inactive); in [5], 1.06 (inactive); in test [11] it was 0.978 (inactive); in test [13], 1.06 (inactive). The z-score in test [14] was 0.479 (inactive); in [15] it was 0.51 (inactive); in test [16], 0.484 (inactive); in test [17], 0.336; in test [18], -1.5 (inactive); in test [19], 0.344 (inactive). The z-score in test [20] was 0.453.

Consider `Cn1cccc1C(O)C1C=CC2C(=O)N(c3ccccc3)C(=O)C2N1Nc1ccccc1` (stereo not given), for which the composite z-score came out at 0.402 in [1]; 1.77 in [6]; 0.153 in [7]; 0.478 with Torsin-1A (Homo sapiens) [8]; 0.726 in the test with Torsin-1A (Homo sapiens) [9]; 0.379 in test [10]. Further, the composite z-score in [12] was 0.358. The z-score was 0.525 (inactive) in test [2]; -0.758 (inactive) in test [3]; -0.525 (inactive) in test [4]; -0.0981 (inactive) in test [5]; -0.548 (inactive) in test [11]; 2.42 (inactive) in [13]. Also, the z-score was 1.31 (inactive) in test [14]; 0.361 (inactive) in [15]; 1.44 (inactive) in test [16]; -0.55 in test [17]; -1.34 (inactive) in test [18]; -1.94 (inactive) in test [19]. The same compound registered a z-score in test [20] of -1.81.

As for `O=C1C2C=CC(C(O)c3ccco3)N(Nc3ccccc3F)C2C(=O)N1c1ccccc1` (stereo not given), the composite z-score in test [1] was 0.0072; in [6] it was 0.99; in [7], 0.0275; in the test with Torsin-1A (Homo sapiens) [8] it was -0.615; with Torsin-1A (Homo sapiens) [9] it was -0.0102; in test [10], 0.155. This compound also showed a composite z-score in test [12] of 0.361. In addition, the z-score in test [2] is 0.761 (inactive); in [3] it was -0.853 (inactive); in test [4], -0.136 (inactive); in [5], 0.942 (inactive); in [11], -1.72 (inactive); in test [13], 0.188 (inactive). Further, the z-score in [14] is 1.05 (inactive); in test [15], -0.197 (inactive); in test [16] it was 0.975 (inactive); in test [17], -0.754; in [18], -0.73 (inactive); in [19] it was 0.251 (inactive). The compound also yielded a z-score in test [20] of -1.64.

Regarding `CC(C)N1CC=CC23O[C@@H]4C=CCCOC(=O)C4[C@H]2C(=O)N(CCCO)[C@@H]3C1=O` (stereo not given in full), the composite z-score in test [1] is -0.352; in [6] it was -0.912; in [7], -0.0933; with Torsin-1A (Homo sapiens) [8], -1.02; with Torsin-1A (Homo sapiens) [9], -0.457; in test [10] it was 0.403. In test [12], this compound displayed a composite z-score of 0.0656. The z-score in [2] was -2.89 (inactive); in test [3], -0.614 (inactive); in [4] it was -0.749 (inactive); in test [5], -0.313 (inactive); in [11], 2.91 (inactive); in [13], -0.0633 (inactive). Moreover, the z-score in test [14] was -0.706 (inactive); in test [15], 1.3 (inactive); in [16], -0.646 (inactive); in test [17], 0.842; in [18] it was -1.67 (inactive); in test [19], -2.17 (inactive). This compound also displayed a z-score in [20] of -2.78.

Turning to `CN(C)C(=O)[C@]1(CCC(=O)OC(C)(C)C)N=C(c2ccc(OCCCO)cc2)O[C@@H]1c1ccccc1CN=[N+]=[N-]`, the composite z-score is 1.44 in [1]; 0.588 in test [6]; -0.071 in test [7]; 1.53 in the test with Torsin-1A (Homo sapiens) [8]; 1.24 with Torsin-1A (Homo sapiens) [9]; -0.646 in test [10]. The composite z-score in test [12] was -0.182. Further, the z-score in [2] is -1.5 (inactive); in [3], -1.42 (inactive); in [4] it was -0.744 (inactive); in test [5] it was -0.147 (inactive); in test [11] it was 0.636 (inactive); in test [13], 29.8 (active). Also, the z-score in test [14] is 25.2 (active); in [15], 2.29 (inactive); in test [16], 3.77 (inactive); in [17], -0.175; in [18] it was 0.629 (inactive); in test [19] it was 2.22 (inactive). The z-score in test [20] was 1.19.

For the compound `O=C(NCCN1CCOCC1)[C@@H]1c2ccccc2C(=O)N(C2Cc3ccccc3C2)[C@H]1c1ccc(CO)cc1`, the composite z-score in test [1] is -0.136; in [6], -0.456; in test [7], -0.0509; in the test with Torsin-1A (Homo sapiens) [8] it was 1.3; with Torsin-1A (Homo sapiens) [9] it was 0.966; in test [10] it was 0.105. Also, the composite z-score in [12] is -0.0292. For the same compound, the z-score was -1.59 (inactive) in test [2]; -0.264 (inactive) in [3]; 0.118 (inactive) in [4]; -1.42 (inactive) in [5]; 2.03 (inactive) in [11]; 3.11 (inactive) in [13]. Moreover, the z-score in test [14] is -0.0966 (inactive); in test [15], -0.056 (inactive); in test [16] it was 0.0832 (inactive); in test [17] it was 1.31; in test [18] it was 0.182 (inactive); in test [19], 0.855 (inactive). This compound returned a z-score in test [20] of -0.0278.
